Assay results from PubChem BioAssay AID504847 (National Center for Advancing Translational Sciences (NCATS), 2011).
Among all 400,000 compounds or so, about 3,700 (0.93%) were called active. Inconclusive results (about 3%) are left out. The sample holds actives, similar compounds and a random draw of the others, so the mix is not that of the screen. The call rests on the fitted dose curve; in most records, active means well fitted inhibition curve with a large enough effect; inconclusive means small, poorly fitted or top-dose-only effect, or another doubt; inactive means no such curve, though single readings can be large or run the other way.

What follows are molecules tested against Vitamin D3 receptor (Homo sapiens) (UniProt P11473) (assay: Inhibitors of the vitamin D receptor (VDR): qHTS). Conditions: VDR-SRC2-3 peptide fluorescence polarization, 2 h; max response, negative = inhibition: hits give low values.
Chain of Vitamin D3 receptor (Homo sapiens) (P11473 whole entry, looked up): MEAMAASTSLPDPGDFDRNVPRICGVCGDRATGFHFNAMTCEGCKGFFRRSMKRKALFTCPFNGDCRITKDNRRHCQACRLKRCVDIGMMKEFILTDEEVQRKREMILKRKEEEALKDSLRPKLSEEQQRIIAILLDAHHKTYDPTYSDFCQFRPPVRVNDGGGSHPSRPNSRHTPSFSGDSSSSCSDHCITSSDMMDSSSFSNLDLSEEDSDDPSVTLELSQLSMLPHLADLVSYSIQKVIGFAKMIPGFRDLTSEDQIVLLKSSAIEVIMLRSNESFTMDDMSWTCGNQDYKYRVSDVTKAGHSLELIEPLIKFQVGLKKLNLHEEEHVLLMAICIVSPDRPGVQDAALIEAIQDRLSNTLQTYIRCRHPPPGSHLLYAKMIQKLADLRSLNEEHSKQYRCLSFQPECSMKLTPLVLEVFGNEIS
Method in brief: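 Reagent solutions, kept cold and dark, are dispensed first; compounds are then pinned in at 23 nl, plates briefly spun, and incubated 2 h at ambient temperature. Inhibition of VDR–SRC2-3 peptide binding is read by fluorescence polarization.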
On the % scale 0 is the no-effect control and ±100 the full control effect; potency means the concentration at half of the fitted maximal effect.

Max response, negative = inhibition, inactive:
CCc1cc2c(cc3c(=O)n(CC(=O)NCCc4ccc(OC)c(OC)c4)ncn32)s1 14.2%
CC(Sc1nc(-c2ccccc2)cc(C(F)(F)F)n1)C(=O)Nc1ccc2c(c1)OCO2 (stereo unspecified) -18.9%
Cc1ccc(S(=O)(=O)N2CCOCC2)cc1C(=O)Nc1ccccc1N1CCCC1 -16.8%
COc1ccccc1CNC(=O)CCCCn1c(=O)c2ccccc2n(CC(=O)Nc2cc(Cl)ccc2C)c1=O -8.69%
COc1ccc(CNC(=O)COCc2cc(-c3cccs3)on2)cc1OC 16.9%
Cc1nc2cnc(N3CCNCC3)nc2n(CCc2ccccc2)c1=O -10.9%
CCNCCC(=O)N1c2ccccc2Sc2ccc(NC(=O)OCC)cc21 -7.06%
CCOC(=O)c1c(S(=O)(=O)N2CCCC(C(=O)NCc3ccc(F)cc3)C2)c(C)n(CC)c1C (stereo unspecified) 12%
CSc1ccccc1C(=O)NCc1ccccc1 10.4%
CCc1ccc(NC(=O)c2cc(S(=O)(=O)N3CCCC(C)C3)cn2C)cc1 (stereo unspecified) 9.47%
CNS(=O)(=O)c1cccc(C(=O)NCC2CCCCC2)c1 12.7%
O=C(NCC1COc2ccccc2O1)C1(c2ccccc2)CCCC1 (stereo unspecified) -20%
O=C(O)c1ccccc1/C=N/Nc1ccc(S(=O)(=O)Nc2ccc(Cl)cc2)cc1[N+](=O)[O-] -16.1%
COC(=O)c1cccc(NC(=O)c2cccc(N3C(=O)CCC3=O)c2)c1 -2.51%
COc1ccccc1N1CCN(c2ncnc3sc(C)c(-c4ccccc4)c23)CC1 9.44%
COc1ccc(NC(=O)CCCc2nnc3n(CCC(C)C)c(=O)c4sccc4n23)c(OC)c1 -1.71%
CCCC(=O)Nc1ccc(NC(=O)c2sc3ccccc3c2Cl)cc1 1.71%
Cc1ccc(C(=O)NC(=S)NCc2cccnc2)cc1 -6.42%
CC1CCN(C(=S)c2cccc(O)c2)CC1 -26.6%
CCOc1cccc(CC(=O)N2CCc3c([nH]c4ccccc34)C2c2ccc(OC)cc2)c1OCC (stereo unspecified) 11.9%
COc1ccc(Cc2nc3ccc(C(=O)NCc4ccc(OC)cc4OC)cc3o2)cc1 0.0782%
COC(=O)c1cc(NC(=O)CCc2c(C)nc3c4c(C)cc(C)nc4nn3c2C)cc(C(=O)OC)c1 -12%
COc1ccc(Cl)cc1NC(=O)CSc1nc(=O)[nH]c2c1CCCC2 -3.46%
CCOC(=O)c1ccc(CN(Cc2ccccc2)S(=O)(=O)c2ccc(Cl)cc2)cc1 9.71%
CC(C)(C)C(=O)CSc1nc2ccccc2o1 -1.66%
C[C@@H]1C[C@H]2[C@@H]3C[C@H](F)C4=CC(=O)C=C[C@@]4(C)[C@]3(F)[C@H](O)C[C@]2(C)[C@@]1(O)C(=O)CO -2.08%
Cc1ccc2nc(-c3ccc(C)c(NC(=O)Cc4ccccc4)c3)oc2c1 -21.8%
CCOC(=O)c1ccc(NC(=O)c2nc(SCc3ccc(F)cc3)ncc2Cl)cc1 -10.3%
COc1ccc(CCn2cc3c(c2-c2ccc(Br)cc2)c(=O)n(C)c(=O)n3C)cc1OC -7.8%
O=c1n(Cc2cccc(C(F)(F)F)c2)c2ccccc2c2nc(-c3ccccc3)nn12 -21.7%
COc1ccccc1-c1nc(N2CCN(C)CC2)c2ccccc2n1 -9.82%
COc1ccccc1NC(=O)/C=C/C(N)=O 1.2%
O=C(c1cccc(Br)c1)N1CCN(Cc2cc(=O)n3nc(-c4ccccc4)sc3n2)CC1 13%
COc1ccc(OC)c([C@H](O)CNC(=O)CN)c1 6.34%
CCOc1ccc(N(Cc2ccccc2)C(=O)c2nc(SCC)ncc2Cl)cc1 3.07%
COc1ccccc1NC(=O)C(=O)c1cc(C)n(-c2ccccc2F)c1C 14.8%
Cc1cccc(N2CCN(C(=O)c3oc(=O)c4ccccc4c3-c3ccccc3)CC2)c1C -3.42%
COc1cccc(-c2n[nH]c3c2C(c2cccc(O)c2)N(C)C3=O)c1 (stereo unspecified) 9.73%
O=C(Nc1ccc([N+](=O)[O-])cc1)OCCc1ccccn1 -15.4%
O=C(NC1CC(=O)N(c2ccc(Cl)cc2)C1)C1CCCC1 (stereo unspecified) -5.32%
CC1=C(c2ccc(C)c(C)c2)S(=O)(=O)NC1=NCc1ccccc1Cl 4.51%
Cc1cccn2c(=O)c(C(=O)NC(C)c3ccccc3)cnc12 (stereo unspecified) -16%
CCOC(=O)c1cc2c(=O)n3ccccc3nc2n(CC2CCCO2)c1=NC(=O)c1ccccc1F (stereo unspecified) -16%
COc1ccccc1OCCC(=O)OCC(=O)NCc1ccccc1 -14.2%
CCOc1cccc(CC(=O)N2CCc3c([nH]c4ccccc34)C2c2ccc(F)cc2)c1OCC (stereo unspecified) 6.55%
Cc1cccc(N2CCN(C(=O)Cn3ncc4c5ccccc5n(C)c4c3=O)CC2C)c1 (stereo unspecified) 4.17%
CC(=O)c1c(C)oc2ccc(NS(=O)(=O)c3ccc(C(=O)O)cc3)cc12 11.8%
CCOC(=O)c1c(NC(=O)c2ccc(S(=O)(=O)N3CCCC(C)C3)cc2)sc2c1CCN(C(C)C)C2 (stereo unspecified) 21.6%
Cc1cc(C)nc(NC(=O)/C=C/c2ccc(Cl)cc2)n1 -4.04%
CCOc1ccccc1NC(=O)C1=C(C)Nc2ncnn2C1c1ccc(NC(C)=O)cc1 (stereo unspecified) 6.42%
CCCCCCC1(C)NC(c2ccc3c(c2)OCO3)=CC(c2ccccc2O)N1 (stereo unspecified) -18%
Cc1cccc(NC(=O)CSc2nc(-c3ccco3)cc(C(F)(F)F)n2)c1C -20.2%
Cc1nn(-c2ccc(N3CCCCC3)nn2)c(C)c1CCC(=O)NCc1ccc(F)cc1 11.6%
FCOC(C(F)(F)F)C(F)(F)F 1.95%
CC(=O)Nc1ccc(S(=O)(=O)Nc2ccc(N3CCCCC3)cc2)cc1 6.02%
O=[N+]([O-])c1ccc(S(=O)(=O)N2CCN(c3nc(-c4ccccc4)nc4ccccc34)CC2)cc1 -8.98%
Cc1ccc2ccc3c(c2n1)NS(=O)(=O)c1ccccc1-3 -4.3%
O=C(CN1CCSc2ccccc21)N1CCN(c2ccccc2)CC1 16.3%
O=c1c(=O)n(Cc2c(F)cccc2Cl)ccn1Cc1ccccc1 -1.19%
Cc1cccn2c(=O)c3cc(C(=O)NC4CCCCC4)sc3nc12 8.23%
O=S(=O)(c1cccc(C(F)(F)F)c1)N1CCN(c2nc(-c3cccs3)nc3ccccc23)CC1 3.96%
O=C(Nc1cccc(F)c1)c1cc(-c2ccco2)nc2ccccc12 -14.8%
CN(C)S(=O)(=O)N1CCN(c2ccc([N+](=O)[O-])cc2)CC1 -2.16%
CCOC(=O)NNc1cc(C(F)(F)F)ccn1 -1.56%
CCOc1ccc(S(=O)(=O)Nc2ccc3oc4c(c3c2)CC(C)CC4)cc1 (stereo unspecified) -17.2%
Cc1csc(NC(=O)c2ccc(-c3ccc(Cl)cc3Cl)o2)n1 -1.72%
CCCn1c2ccccc2c2cnn(CC(=O)NCCCOC(C)C)c(=O)c21 4.17%
O=C(CSc1nnc(CNC(=O)c2ccccc2)n1-c1ccc(F)cc1)Nc1ccccc1F 2.71%
O=C(Nc1nc2ccc(F)cc2s1)c1nc(SCc2ccccc2F)ncc1Cl -2.57%
COc1ccc(S(=O)(=O)Nc2cccc3cccnc23)c(N)c1 -18.8%

Potency, active:
CC(C)c1ccc(C2CC(=O)N3CN(C4CCCCC4)CSC3=C2C#N)cc1 (stereo unspecified) 14.1 µM
O=c1cc(CO)oc(C(Nc2cccc(C(F)(F)F)c2)c2ccccn2)c1O (stereo unspecified) 50.1 µM
CN(C)c1ccc(N/C=C/C(=O)C(F)(F)F)cc1 25.1 µM
C=C1C(=O)C23C(O)C1CCC2[C@]12COC3(O)C(O)C1C(C)(C)CC[C@H]2O (stereo partly specified) 14.1 µM
O=C(c1ccco1)N1CCC[C@@]2(CCN(c3ccccc3)C2)C1 44.7 µM
O=c1[nH]c2ccccc2n2c(-c3ccccc3)nnc12 12.6 µM
CSc1nnc(NC(=O)c2nc(S(=O)(=O)Cc3ccc(C)cc3)ncc2Cl)s1 11.2 µM
CCCCN1C(=O)/C(=C(/C#N)C(N)=O)c2ccccc21 50.1 µM
COc1ccccc1N1CCN(/N=C\C(Br)=C\c2ccccc2)CC1 44.7 µM
C=CC(=O)c1ccc2ccccc2c1 1.78 µM
CCOC(=O)c1ccc(NC2=CC(c3ccc(OCC)cc3)N(c3ccc(C(=O)OCC)cc3)C2=O)cc1 (stereo unspecified) 28.2 µM
COCCNC(=O)Nc1ccc2nc(-c3ccco3)c(-c3ccco3)nc2c1 79.4 µM
O=C(Cn1nc(CNc2ccc(Cl)cc2)[n+]2c1CCCCC2)c1ccc(Cl)cc1 79.4 µM
Nc1ccc2[nH]c(=S)sc2c1 28.2 µM
COc1ccc(OCc2n[nH]c(=S)n2N)cc1 35.5 µM
Cc1ccc(-c2nc3ccccn3c2Nc2c(C)cccc2C)o1 79.4 µM
